LANA-H2B inh – blockers of LANA interaction with H2A/H2B – biochemical, FP readout, HTS, primary screen; 320,000 tested, 0.6% active; cell-free LANA-H2A/H2B peptide, fluorescence polarization; inhibition, % (no concentration beside the values); Protein LANA1 (Human herpesvirus 8 type P (isolate GK18)), Q9QR71; in the data active = inhibition mostly above about 10%, no sharp cut-off; inactive = mostly below about 6.7%
RTF Ca sens act – cardiac RTF calcium sensitivity activators, primary screen, biochemical, IANBD-TnC fluorescence, EC20 calcium; Troponin I, cardiac muscle (Homo sapiens) + Troponin T, cardiac muscle (Homo sapiens) + …; IANBD-labeled TnC RTF fluorescence at EC20 calcium; 0% EC20 calcium, 100% full calcium; activation, % at 7.2 µM; 340,000 tested, 0.24% active; AID 493008, 2010;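 active = activation above the mean over all tested compounds plus 3 SD, cut at about 30% in these data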;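 note: rise in fluorescence read as greater calcium sensitivity of cardiac thin filaments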
LANA DNA inh – inhibitors of KSHV C-LANA binding to DNA, primary screen, biochemical, fluorescence polarization, FAM-LBS DNA, MBP-C-LANA, single point; inhibition, % at 9 µM; Kaposi's sarcoma herpesvirus LANA C-terminal domain (residues 932-1162) DNA binding; 340,000 tested, 0.078% active;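 active = highest replicate inhibition at or above 60% at 9 µM, even if other replicates fall short; inactive = all replicates below 60% inhibition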;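 note: 0% = neutral control wells and 100% = 4 µM acridine orange control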
RTF Ca sens inh – cardiac RTF calcium sensitivity inhibitors, primary screen, biochemical, IANBD-TnC fluorescence, EC70 calcium; Troponin I, cardiac muscle (Homo sapiens) + Troponin T, cardiac muscle (Homo sapiens) + …; IANBD-labeled cardiac RTF, Ca2+ fluorescence; inhibition, % at 7.15 µM; 340,000 tested, 0.12% active; AID 493244, 2011;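 active = inhibition above the mean inhibition of all tested compounds plus 3 SD, cut at about 17% in these data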;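 note: assay run at fixed EC70 calcium of 1.6 mM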
Keap1-Nrf2 PPI – Keap1-Nrf2 protein-protein interaction inhibitors, primary screen, biochemical, fluorescence polarization, single point; Keap1 Kelch-Nrf2 peptide fluorescence polarization, 1536-well; inhibition, % at 9.4 µM; 340,000 tested, 0.15% active; in the data active = inhibition above about 12%;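 note: human Keap1 Kelch domain with fluorescein labeled Nrf2 9mer peptide probe; 0% = neutral control wells and 100% = peptide positive control; higher means more block of Keap1 binding to Nrf2 peptide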
E coli Lon inh – inhibitors of E. coli Lon protease, primary screen, biochemical, fluorescence polarization. P0A9M0. 360,000 tested, 0.42% active. purified E. coli Lon protease. AID 602123, 2011. inhibition, % at 7.94 µM; in the data active = inhibition above about 13%, passing the limit was not always enough;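 note: 0% = enzyme with probe and DMSO and 100% = no enzyme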
Target sequence (P0A9M0 whole entry, looked up): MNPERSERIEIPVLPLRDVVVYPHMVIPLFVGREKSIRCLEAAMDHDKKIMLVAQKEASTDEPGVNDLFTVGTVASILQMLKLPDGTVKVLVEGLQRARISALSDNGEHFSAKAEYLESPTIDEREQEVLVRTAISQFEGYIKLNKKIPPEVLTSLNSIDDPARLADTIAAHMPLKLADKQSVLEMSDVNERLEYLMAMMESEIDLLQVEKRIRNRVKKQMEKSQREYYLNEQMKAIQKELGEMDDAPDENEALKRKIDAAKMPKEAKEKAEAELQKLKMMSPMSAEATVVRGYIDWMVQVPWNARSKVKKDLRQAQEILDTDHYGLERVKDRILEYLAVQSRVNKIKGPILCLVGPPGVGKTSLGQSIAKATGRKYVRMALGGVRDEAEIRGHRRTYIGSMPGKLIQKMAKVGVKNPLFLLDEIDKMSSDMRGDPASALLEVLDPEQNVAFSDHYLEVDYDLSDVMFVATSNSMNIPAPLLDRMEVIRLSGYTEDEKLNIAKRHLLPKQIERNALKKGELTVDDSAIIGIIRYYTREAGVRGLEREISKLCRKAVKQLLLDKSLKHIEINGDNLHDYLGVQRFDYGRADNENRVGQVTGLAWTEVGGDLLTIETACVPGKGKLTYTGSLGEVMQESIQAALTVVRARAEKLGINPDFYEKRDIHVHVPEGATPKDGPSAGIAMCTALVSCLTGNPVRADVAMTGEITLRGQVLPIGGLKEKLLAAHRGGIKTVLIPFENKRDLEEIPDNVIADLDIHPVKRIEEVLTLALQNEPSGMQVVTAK
RTF Ca inh conf – cardiac RTF calcium sensitivity inhibitors, confirmation, biochemical, fluorescence readout. shares compounds with RTF Ca sens inh. reconstituted cardiac thin filaments. inhibition, % at 7.15 µM. 360 tested, 8% active. AID 504635, 2011; in the data active = inhibition above about 18%
Starred values were filed as active, the others as inactive; · = not tested or not shown; ! = not active in a repeat. Sampled rows, rich in hits. Any-hit rate of the full collection: about 1.3%.

SMILES	LANA-H2B inh	RTF Ca sens act	LANA DNA inh	RTF Ca sens inh	Keap1-Nrf2 PPI	E coli Lon inh	RTF Ca inh conf
O=C(CN1C(=O)/C(=C2\SC(=S)N(CCS(=O)(=O)O)C2=O)c2ccccc21)Nc1cccc(Br)c1	5	-25	-1	30*	-1	-1	3
C[C@H]1CN([C@@H](C)CO)C(=O)c2cccc(NS(=O)(=O)c3ccc(Cl)cc3)c2O[C@@H]1CN(C)CC1CCCCC1	-3	4	-1	5	0	-11	·
C[C@@H]1C[C@H]2[C@@H]3CCC4=CC(=O)C=C[C@]4(C)[C@@]3(F)[C@@H](O)C[C@]2(C)[C@@]1(O)C(=O)CO	1	4	2	4	1	-1	·
CC(=O)C1=CCC(c2ccccc2F)N(S(=O)(=O)c2ccc(C)cc2)C1 (stereo unspecified)	·	·	·	·	·	-7	·
NC(=S)Nc1cc2ccccc2c2ccccc12	6	6	1	0	2	10	·
COc1ccc([N+](=O)[O-])cc1NC(=O)CSc1nncn1-c1ccccc1	-3	-8	1	19*	2	-9	1
O=C1NC(=O)C2(N1)c1ccccc1-c1ccccc12	·	6	-1	3	0	-4	·
O=C(O)c1ccc2nc(-c3ccco3)c(-c3ccco3)nc2c1	·	-30	30	47*	5	12	70*
N#Cc1cc2c(nc1SCc1ccccc1)CCCC2=O	15	1	2	20*	-1	5	0
Cc1cc(SCC(=O)N/N=C/c2ccc(C(=O)O)cc2)nc2ccccc12	-1	4	0	-3	0	-6	·
OC(CN1c2ccccc2Sc2ccccc21)Cn1nnc2ccccc21 (stereo unspecified)	0	-1	1	21*	-1	9	-8
Cc1c(CCOC(=O)C23CC4CC(CC(C)(C4)C2)C3)sc[n+]1CC(=O)c1ccccc1	5	3	0	19*	-5	-9	-6
CCc1nc2ccccc2n1Cc1ccccc1F	0	-3	-2	-2	0	4	·
Cc1ccc(NC(=O)COC(=O)/C=C/c2cccc(Cl)c2)cc1S(=O)(=O)N1CCOCC1	2	1	-2	22*	0	-3	-6
CC(=O)Nc1ccc(C(=O)Nc2ccc(S(=O)(=O)N3CCCCC3)cc2)cc1	0	-7	-1	-4	-3	-2	·
Cc1ccc(C(=O)N2CCN(c3ccc(NC(=O)Cc4ccccc4)cc3)CC2)cc1	1	3	2	18*	0	-5	-5
CSc1ccc(/C=C2\C(=N)N3N=C(CC(=O)N4CCOCC4)SC3=NC2=O)cc1	-1	1	5	-8	-3	-16	·
Cc1ccc2nc(NC(=O)COC(=O)CSc3nc(C)cc(C)n3)sc2c1	-1	-2	-3	19*	-1	-1	-5
Cn1nc(N)c2c(-c3ccccc3)c(C#N)c(N)nc21	2	0	2	17*	-2	22	-4
NS(=O)(=O)c1ccc(CNC(=O)c2cc(-c3ccccn3)nc3ccc(Cl)cc23)cc1	1	3	0	-16	-2	-9	·
O=S(=O)(O)c1cccc2c(N=Nc3ccc(O)c4ncccc34)cccc12	-2	-40	48	37*	5	4	10
CCOc1ccc(/C=C(\C#N)C(=O)Nc2cccnc2)cc1	-6	2	-3	-15	-4	1	·
Cn1c(=O)[nH]c(=O)c2c1nc(NCc1ccccc1)n2Cc1ccc(F)cc1	-1	-10	-2	-1	3	6	·
Cc1ccc(CS(=O)Cc2ccc(C(=O)NCc3ccc(OC(C)C)cc3)o2)cc1 (stereo unspecified)	6	3	2	27*	-3	10	-1
CCOC(=O)C(=C1Nc2ccccc2N1)n1c(-c2cnccn2)nc2ccccc21	·	·	·	·	·	-6	·
SMILES	LANA-H2B inh	RTF Ca sens act	LANA DNA inh	RTF Ca sens inh	Keap1-Nrf2 PPI	E coli Lon inh	RTF Ca inh conf
Cc1ccc(C(N)=Nc2ccccc2)cc1	2	-5	-1	-5	-3	-3	·
CC1(C)OC(C)(C)/C(=C/Nc2ccc(O)cc2)C1=O	0	-8	0	190*	-5	3	-2
CC(=O)NCCc1ccc(C(=O)COC(=O)C2CCCCC2)cc1	4	-2	-2	-3	-6	6	·
CC(=O)C1=C(C)NC(=O)CC1c1ccc(F)cc1 (stereo unspecified)	0	-5	-1	4	-1	-5	·
Cc1ccc(Nc2nc(N)nc(CN3CCN(C)CC3)n2)cc1	-1	-2	0	18*	3	4	-6
Cc1ccc(S(=O)(=O)c2cc(Nc3ccccc3)ccc2O)cc1	-1	-7	-1	-2	0	11	·
Cn1c(NC(=O)c2ccc(S(=O)(=O)N3CCCCC3)cc2)cc(=O)n(C)c1=O	3	1	-1	17*	-1	0	2
CCCOc1ccccc1C1NC(=O)NC(C)=C1C(=O)OCCOC (stereo unspecified)	-4	7	0	19*	-3	5	-1
COc1cc(/C=C/c2nc3ccc([N+](=O)[O-])cc3s2)ccc1OCC(=O)O	4	·	·	·	·	·	·
Cc1cccc(C)c1OCc1cc(C(=O)NCc2cn(C)nc2C)no1	1	1	-1	-9	-1	-1	·
CC(=O)C1=C(C)NC(SCC(=O)c2ccc(F)cc2)=C(C#N)C1CC(C)C (stereo unspecified)	-3	4	1	19*	-1	8	-1
CSc1nc(-c2ccccc2)cc(C)c1C#N	4	9	0	18*	1	4	-10
COc1cc(/C=C/C(=O)N2CCOCC2)ccc1OCc1ccccc1	6	-2	1	-13	3	-5	·
O=C(COc1coc(CN2CCN(c3ccccc3)CC2)cc1=O)Nc1ccc(F)cc1	0	-3	1	-11	0	-4	·
O=C(Nc1cc(S(=O)(=O)N2CCOCC2)ccc1N1CCCC1)C1CC1	-5	-4	1	19*	-1	-2	-3
NNC(=O)c1ccc2nc(-c3ccc(Br)cc3)cn2c1	-6	-1	2	22*	3	5	-2

Bioassay records as filed in PubChem BioAssay.
